# Experimental data: PubChem BioAssay
# The source made the active and inactive calls.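 How the source made its calls, unless noted: active means normalized viability below 100% at a tested concentration; inactive means the rest.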
# Assays:
# [1] = viability loss with induced miR-34 in A549 – imaging, A549 dox-inducible miR-34, nuclei and caspase counts, primary screen (AID 1347080;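 active means compounds whose cell count with miR-34 switched on is under 0.7 times the count with it off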); details: A549 miR-34 inducible, Hoechst nuclei count, 48 h
# [2] = MELAS cybrid and Rieske KO viability enhancers – cell-based, MELAS cybrids, Rieske KO mouse fibroblasts, CellTiter-Glo, primary screen (AID 1508586;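 active means mean z-score across replicates of 1.96 or higher in either the MELAS or the Rieske mutant cell line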;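 further: z relative to plate mean and SD of compound and empty wells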); details: low glucose
# [3] = drug combination growth inhibition, ovarian cancer – cell-based, oncology-focused library, rucaparib conditional, profiling panel (AID 1508598); details: patient-derived ovarian cancer cells, CellTiter-Glo viability, 144 h, stronger effect = lower value
# [4] = galactose survival enhancers in mitochondrial complex I cybrids – cell-based, galactose medium, ATP luminescence, primary screen (AID 1645843;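 active means z-score of at least 1.8 in each of two replicates, scored against plate mean and spread of sample wells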;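 further: positive z means more ATP and so rescue of galactose-driven cybrid death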); details: complex I mutant cybrid cells, 72 h, stronger effect = higher value
# [5] = P. berghei load reduction in hepatocytes – cell-based, HepG2, luciferase luminescence, HepG2 viability, primary screen (AID 624349; in the data active means parasite load remaining mostly below about 12%, no sharp cut-off; inactive means mostly above about 10%;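 further: 100% = mean of DMSO negative control wells on the same plate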); details: P. berghei liver stage in HepG2, luciferase luminescence, concentration not given here; parasite load remaining: stronger effect = lower value; viability: measured here: HepG2 viability without parasites
# [6] = biological target: NAD(+) hydrolase SARM1 (Homo sapiens) (UniProt Q6SZW1); assay: blocking NAD cleavage by SARM1 SAM-TIR – cell lysate, NAD-Glo luminescence (AID 1508614;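 active means compound whose remaining NAD level is above about 45 nM, limit read from the data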); details: SAM-TIR HEK293T lysate NADase, at 1 µM, stronger effect = higher value
# [7] = stronger effect = lower value, cell number ratio, induced over uninduced
# [8] = measured here: relative caspase fold change +Dox/-Dox
# [9] = measured here: total cells with miR-34 induction, stronger effect = lower value
# [10] = measured here: total cells without miR-34 induction
# [11] = MELAS cybrid survival, CellTiter-Glo 48 h, stronger effect = higher value
# [12] = Rieske KO mouse fibroblast survival, CellTiter-Glo 72 h
# Sequence of NAD(+) hydrolase SARM1 (Homo sapiens) (Q6SZW1 whole entry, looked up): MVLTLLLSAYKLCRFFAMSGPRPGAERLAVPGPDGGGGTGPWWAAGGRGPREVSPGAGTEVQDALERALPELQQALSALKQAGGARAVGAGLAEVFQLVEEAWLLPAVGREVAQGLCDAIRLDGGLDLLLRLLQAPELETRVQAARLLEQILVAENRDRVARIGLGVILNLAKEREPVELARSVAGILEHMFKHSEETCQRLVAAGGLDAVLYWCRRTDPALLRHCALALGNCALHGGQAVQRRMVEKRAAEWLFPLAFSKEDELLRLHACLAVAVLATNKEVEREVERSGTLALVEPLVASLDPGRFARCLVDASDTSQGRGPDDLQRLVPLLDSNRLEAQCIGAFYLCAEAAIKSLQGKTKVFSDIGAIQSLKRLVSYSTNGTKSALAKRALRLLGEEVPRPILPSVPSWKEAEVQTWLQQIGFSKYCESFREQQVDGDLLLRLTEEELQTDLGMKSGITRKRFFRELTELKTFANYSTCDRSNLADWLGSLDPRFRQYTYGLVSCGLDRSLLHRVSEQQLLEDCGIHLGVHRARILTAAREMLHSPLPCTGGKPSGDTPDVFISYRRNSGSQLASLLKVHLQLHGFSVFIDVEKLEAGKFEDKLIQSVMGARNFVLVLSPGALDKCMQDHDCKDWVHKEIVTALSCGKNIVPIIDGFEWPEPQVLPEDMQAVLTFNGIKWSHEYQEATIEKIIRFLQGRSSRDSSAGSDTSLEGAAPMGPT
compound,measurement,setting,value
Cc1ccc(NC(=O)c2ccc(CN3CCN(C)CC3)cc2)cc1Nc1nc(-c2cccnc2)cs1,fold change,[1]; [7],0.856 (inactive)
same,fold change,[1]; [8],1.16
same,cell count,[1]; [9],5500
same,cell count,[1]; [10],6420
same,z-score,[2]; [11],-0.618 (inactive)
same,z-score,[2]; [12],0.938
same,viability,"[3]; at 0.000305 µM, OCI-C5x cells, with rucaparib 10 µM, 100% = cells with rucaparib alone",103% (inactive)
same,viability,"[3]; at 0.000305 µM, OCI-C5x cells, without rucaparib",124% (inactive)
same,viability,"[3]; at 0.000305 µM, OCI-P5x cells, with rucaparib 20 µM, 100% = cells with rucaparib alone",105% (inactive)
same,viability,"[3]; at 0.000305 µM, OCI-P5x cells, without rucaparib",93.4% (active)
same,viability,"[3]; at 0.00122 µM, OCI-C5x cells, with rucaparib 10 µM, 100% = cells with rucaparib alone",105% (inactive)
same,viability,"[3]; at 0.00122 µM, OCI-C5x cells, without rucaparib",120% (inactive)
same,viability,"[3]; at 0.00122 µM, OCI-P5x cells, with rucaparib 20 µM, 100% = cells with rucaparib alone",109% (inactive)
same,viability,"[3]; at 0.00122 µM, OCI-P5x cells, without rucaparib",96.2% (active)
same,viability,"[3]; at 0.00488 µM, OCI-C5x cells, with rucaparib 10 µM, 100% = cells with rucaparib alone",112% (inactive)
same,viability,"[3]; at 0.00488 µM, OCI-C5x cells, without rucaparib",129% (inactive)
same,viability,"[3]; at 0.00488 µM, OCI-P5x cells, with rucaparib 20 µM, 100% = cells with rucaparib alone",102% (inactive)
same,viability,"[3]; at 0.00488 µM, OCI-P5x cells, without rucaparib",92.7% (active)
same,viability,"[3]; at 0.0195 µM, OCI-C5x cells, with rucaparib 10 µM, 100% = cells with rucaparib alone",109% (inactive)
same,viability,"[3]; at 0.0195 µM, OCI-C5x cells, without rucaparib",124% (inactive)
same,viability,"[3]; at 0.0195 µM, OCI-P5x cells, with rucaparib 20 µM, 100% = cells with rucaparib alone",99.3% (active)
same,viability,"[3]; at 0.0195 µM, OCI-P5x cells, without rucaparib",85.4% (active)
same,viability,"[3]; at 0.0781 µM, OCI-C5x cells, with rucaparib 10 µM, 100% = cells with rucaparib alone",100% (inactive)
same,viability,"[3]; at 0.0781 µM, OCI-C5x cells, without rucaparib",123% (inactive)
same,viability,"[3]; at 0.0781 µM, OCI-P5x cells, with rucaparib 20 µM, 100% = cells with rucaparib alone",97% (active)
same,viability,"[3]; at 0.0781 µM, OCI-P5x cells, without rucaparib",92.9% (active)
same,viability,"[3]; at 0.313 µM, OCI-C5x cells, with rucaparib 10 µM, 100% = cells with rucaparib alone",113% (inactive)
same,viability,"[3]; at 0.313 µM, OCI-C5x cells, without rucaparib",124% (inactive)
same,viability,"[3]; at 0.313 µM, OCI-P5x cells, with rucaparib 20 µM, 100% = cells with rucaparib alone",102% (inactive)
same,viability,"[3]; at 0.313 µM, OCI-P5x cells, without rucaparib",84.1% (active)
same,viability,"[3]; at 1.25 µM, OCI-C5x cells, with rucaparib 10 µM, 100% = cells with rucaparib alone",106% (inactive)
same,viability,"[3]; at 1.25 µM, OCI-C5x cells, without rucaparib",130% (inactive)
same,viability,"[3]; at 1.25 µM, OCI-P5x cells, with rucaparib 20 µM, 100% = cells with rucaparib alone",91.9% (active)
same,viability,"[3]; at 1.25 µM, OCI-P5x cells, without rucaparib",87.9% (active)
same,viability,"[3]; at 5 µM, OCI-C5x cells, with rucaparib 10 µM, 100% = cells with rucaparib alone",129% (inactive)
same,viability,"[3]; at 5 µM, OCI-C5x cells, without rucaparib",138% (inactive)
same,viability,"[3]; at 5 µM, OCI-P5x cells, with rucaparib 20 µM, 100% = cells with rucaparib alone",84.2% (active)
same,viability,"[3]; at 5 µM, OCI-P5x cells, without rucaparib",82% (active)
Cn1nc(-c2cccnc2)c2[nH]c(-c3ccc4c(c3)OCCO4)nc21,fold change,[1]; [7],0.86 (inactive)
same,fold change,[1]; [8],1.08
same,cell count,[1]; [9],5270
same,cell count,[1]; [10],6130
same,z-score,[2]; [11],12.6 (active)
same,z-score,[2]; [12],3.9
same,z-score,[4],4.01 (active)
O=C(O)CCCCc1ccccc1,fold change,[1]; [7],0.916 (inactive)
same,fold change,[1]; [8],0.396
same,cell count,[1]; [9],9010
same,cell count,[1]; [10],9830
same,z-score,[2]; [11],0.335 (inactive)
same,z-score,[2]; [12],-0.289
same,z-score,[4],0.82 (inactive)
NC[C@H]1O[C@H](O[C@H]2[C@H](O)[C@@H](O[C@H]3O[C@H](CO)[C@@H](O)[C@H](N)[C@H]3O)[C@H](N)C[C@@H]2N)[C@H](O)[C@@H](O)[C@@H]1O,parasite load remaining,[5],178% (inactive)
same,viability,[5],108%
same,fold change,[1]; [7],0.854 (inactive)
same,fold change,[1]; [8],1.26
same,cell count,[1]; [9],8420
same,cell count,[1]; [10],9860
same,z-score,[2]; [11],-0.387 (inactive)
same,z-score,[2]; [12],-0.145
same,remaining NAD,[6],10 nM (inactive)
O=C(O)CNC(=O)Cc1c[nH]c2ccccc12,fold change,[1]; [7],0.855 (inactive)
same,fold change,[1]; [8],0.234
same,cell count,[1]; [9],8420
same,cell count,[1]; [10],9850
same,z-score,[2]; [11],-0.685 (inactive)
same,z-score,[2]; [12],-0.0302
same,z-score,[4],-0.545 (inactive)
CC(Nc1nc(N)nc2[nH]ncc12)c1ccc(Cl)cc1 (configuration not stated),fold change,[1]; [7],0.895 (inactive)
same,fold change,[1]; [8],1.28
same,cell count,[1]; [9],7110
same,cell count,[1]; [10],7940
same,z-score,[2]; [11],-0.461 (inactive)
same,z-score,[2]; [12],-0.503
same,z-score,[4],-0.575 (inactive)
O=C(O)CN(CCO)CCO,fold change,[1]; [7],0.873 (inactive)
same,fold change,[1]; [8],0.542
same,cell count,[1]; [9],8460
same,cell count,[1]; [10],9690
same,z-score,[2]; [11],-0.0565 (inactive)
same,z-score,[2]; [12],-0.265
same,z-score,[4],0.37 (inactive)
CC[C@H](C)C(=O)O[C@H]1C[C@H](O)C=C2C=C[C@H](C)[C@H](CC[C@@H]3C[C@@H](O)CC(=O)O3)[C@H]21,fold change,[1]; [7],0.872 (inactive)
same,fold change,[1]; [8],2.14
same,cell count,[1]; [9],9300
same,cell count,[1]; [10],10700
same,z-score,[2]; [11],0.0534 (inactive)
same,z-score,[2]; [12],-0.0126
same,z-score,[4],0.555 (inactive)
CNC(=O)c1ccccc1-c1cccc2ccccc12,fold change,[1]; [7],0.918 (inactive)
same,fold change,[1]; [8],0.701
same,cell count,[1]; [9],8250
same,cell count,[1]; [10],8980
same,z-score,[2]; [11],-0.403 (inactive)
same,z-score,[2]; [12],-0.242
same,z-score,[4],-0.535 (inactive)
O=C(O)c1ccc(O)cc1O,fold change,[1]; [7],0.891 (inactive)
same,fold change,[1]; [8],0.246
same,cell count,[1]; [9],8740
same,cell count,[1]; [10],9810
same,z-score,[2]; [11],-0.11 (inactive)
same,z-score,[2]; [12],-0.1
same,z-score,[4],0.565 (inactive)
O=C(O)CNC(=O)NC1CCCCC1,fold change,[1]; [7],0.908 (inactive)
same,fold change,[1]; [8],0.307
same,cell count,[1]; [9],9060
same,cell count,[1]; [10],9970
same,z-score,[2]; [11],0.384 (inactive)
same,z-score,[2]; [12],-0.24
same,z-score,[4],0.34 (inactive)
COc1ccc(CN(C)C(=O)Nc2nc(-c3ccccc3)ns2)cc1,fold change,[1]; [7],0.886 (inactive)
same,fold change,[1]; [8],1.46
same,cell count,[1]; [9],6810
same,cell count,[1]; [10],7690
same,z-score,[2]; [11],-0.0703 (inactive)
same,z-score,[2]; [12],0.35
same,z-score,[4],0.77 (inactive)
CN(C)Cc1cn(CC2CCN(C(=O)c3ccc4c(c3)OCO4)CC2)nn1,fold change,[1]; [7],0.896 (inactive)
same,fold change,[1]; [8],1.18
same,cell count,[1]; [9],9300
same,cell count,[1]; [10],10400
same,z-score,[2]; [11],-0.121 (inactive)
same,z-score,[2]; [12],-0.477
same,z-score,[4],-0.48 (inactive)
CCNc1ncc(-c2cc(C(=O)N(C)CCN(C)C)c3cc(F)ccc3n2)cn1,fold change,[1]; [7],0.912 (inactive)
same,fold change,[1]; [8],2.18
same,cell count,[1]; [9],8760
same,cell count,[1]; [10],9610
same,z-score,[2]; [11],-0.0763 (inactive)
same,z-score,[2]; [12],-0.44
same,z-score,[4],-0.56 (inactive)
CCn1ncc2[nH]c(-c3c(OC(C)C)ccc4ccccc34)nc21,fold change,[1]; [7],0.906 (inactive)
same,fold change,[1]; [8],1.3
same,cell count,[1]; [9],7700
same,cell count,[1]; [10],8510
same,z-score,[2]; [11],-0.33 (inactive)
same,z-score,[2]; [12],-0.482
same,z-score,[4],0.5 (inactive)
Fc1ccccc1-c1cc(NCc2ccncc2)n2nccc2n1,fold change,[1]; [7],1.06 (inactive)
same,fold change,[1]; [8],0.296
same,cell count,[1]; [9],4240
same,cell count,[1]; [10],4020
same,z-score,[2]; [11],-1.56 (inactive)
same,z-score,[2]; [12],-0.13
same,z-score,[4],0.425 (inactive)
OCCNc1ncnc2oc(-c3ccccc3)c(-c3ccccc3)c12,fold change,[1]; [7],0.989 (inactive)
same,fold change,[1]; [8],0.446
same,cell count,[1]; [9],5100
same,cell count,[1]; [10],5160
same,z-score,[2]; [11],0.83
same,z-score,[2]; [12],7.8
same,z-score,[4],-1.23 (inactive)
